Drawing on PubChem BioAssay (NCI), this text covers growth for 40 molecules.

Several values for one entry are separate records, joined by “and”; a condition that tells them apart may be missing. Equal entries are not always repeated. Compounds without any hit were thinned out: in the full panel of roughly 83,000, 20% have a hit.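 Growth was measured after 48 h exposure to one concentration of compound in 96-well plates. Values under 10 count as active.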 Activity calls are given as the source filed them.

In the assay the test system is MDA-MB-468 breast. The experiment in a line: NCI-60 one-dose screen, 48 h (100 = growth as untreated, 0 = no growth, -100 = all killed). The note with it: 10 µM unless noted.
For `CCCCCCCCCC(=O)N[C@@](C)(CC)C(=O)N1CCC[C@H]1C(=O)N[C@@H](CC(C)C)C(=O)N[C@@](C)(CC)C(=O)N[C@@H](CCC(N)=O)C(=O)N[C@H](CCC(N)=O)C(=O)NC(C)(C)C(=O)NC(C)(C)C(=O)N[C@@H](CCC(N)=O)C(=O)N[C@H](CC(C)C)C(=O)N[C@H](CO)CC(C)C`, the growth was -94.7% (active) and -92.4% (active).

Take `CC[C@H](C)[C@H](NC(=O)[C@H]1CCCCN1C)C(=O)N(C)[C@H](CCc1nc(C(=O)N[C@@H](Cc2ccccc2)C[C@H](C)C(=O)OC)cs1)C(C)C`: the growth is 35% (inactive).

With `O=C(CC1(O)C(=O)Nc2ccc(F)cc21)c1ccc(C(=O)NCC2CCC3(CC2)OOC2(CCCCC2)OO3)cc1` (stereo not given), the growth is 47.6% (inactive). In the case of `CCOP(=O)(OCC)C(O)c1ccccc1Cl` (stereo not given) it was 103% (inactive). In the case of `C/C(=C\c1ccn(-c2ccc(N)c(F)c2)n1)[C@@H]1C[C@@H]2O[C@]2(C)CCC[C@H](C)[C@H](O)[C@@H](C)C(=O)C(C)(C)[C@@H](O)CC(=O)O1` it was 10.5% (inactive); in that of `COC1=CC(=O)O[C@@H](/C=C/c2ccc3c(c2)OCO3)C1`, 103% (inactive); in that of `c1ccc2nc(OCCN3CC3)ccc2c1`, 69.3% (inactive). Take `O=C(CBr)OCCOC(=O)CBr`: the growth is 32.8% (inactive).

Turning to `CCOc1ccc(C(O)CN(C)Cc2ccccc2)cc1Cl` (stereo not given), the growth is 100% (inactive). In the case of `COc1cc([C@@H]2c3cc4c(cc3[C@H](OC(C)=O)[C@H]3COC(=O)[C@H]23)OCO4)cc(OC)c1OC` it was 44.6% (inactive). In the case of `CC(=O)c1cccc(S(=O)(=O)F)c1` it was 93.6% (inactive).

With `CC[C@H](C)[C@H]1O[C@]2(C=C[C@@H]1C)C[C@@H]1C[C@@H](C/C=C(\C)[C@@H](O[C@H]3C[C@H](OC)[C@@H](O[C@H]4C[C@H](OC)[C@@H](NC)[C@H](C)O4)[C@H](C)O3)[C@@H](C)/C=C/C=C3\CO[C@@H]4[C@H](O)C(C)=C[C@@H](C(=O)O1)[C@]34O)O2`, the growth is -68.8% (active). In the case of `Cc1ccc(N)cc1[As]=[As]c1cc(N)ccc1C` (stereo not given) it was -92.9% (active); in that of `CN1C(=O)C(=Cc2cn(Cc3ccccc3)c3ccccc23)C(=O)N(C)C1=O`, -49.5% (active); in that of `CC(=O)Oc1ccc(Cl)cc1`, 93.6% (inactive). In the case of `CC12CCC3C(CC=C4CC(O)CCC43C)C1C/C(=C\N1CCOCC1)C2=O` (stereo not given) it was 106% (inactive); in that of `O=[N+]([O-])c1ccc(N(CCO)CCO)c2c1no[n+]2[O-]`, 2.96% (active); in that of `O=[N+]([O-])c1cc([N+](=O)[O-])c(Cl)c(Cl)c1Cl`, -57.3% (active). `COc1cc(OC)c(S(=O)(=O)N(CCCl)CCCl)cc1C(=O)/C=C/c1ccc(Cl)cc1`: the growth is 47.6% (inactive).

As for `C[CH2][Sn]([CH2]C)([CH2]C)[NH]S(=O)(=O)c1ccc(C)cc1`, the growth was 114% (inactive). The result for `COc1ccc2c(c1)c(-c1nc(-c3cn(C)c4ncccc34)cs1)cn2CCCCN1CCCCC1` reads -2.69% (active). In the case of `O=C(CCCCCCC(=O)Nc1ccc(N(CCCl)CCCl)cc1)NO` it was -64.2% (active); in that of `C[C@H](O)CCC(=O)c1ccoc1`, 98.7% (inactive); in that of `O=C(O)C(Br)CBr` (stereo not given), 94.8% (inactive). As for `COc1ccc(/C=C(/C)[N+](=O)[O-])cc1OC`, the growth is -87.6% (active) and -87% (active).

On to `CC1[C@H](C)OC(=O)CC(O)CC(O)CC(O)CCC(O)C(O)C[C@]2(O)CC(O)C(C(=O)O)C(CC(OC3O[C@H](C)[C@@H](O)[C@H](N)[C@@H]3O)/C=C/C=C/C=C/C=C/CC/C=C/C=C/[C@H](C)[C@H]1O)O2` (stereo not given in full), for which the growth is 108% (inactive). The result for `CCOc1ccc(/C=C/[N+](=O)[O-])cc1` reads 35.4% (inactive); that for `COc1cc(C)c(-c2ccc(OC)c(=O)cc2C)c(OC)c1OC`, 33.8% (inactive) and 77.1% (inactive).

As for `CC(C)=CCc1c2c(c(O)c3c1O[C@]14C(=C[C@@H]5C[C@H]1C(C)(C)O[C@@]4(C/C=C(/C)C(=O)O)C5=O)C3=O)C=CC(C)(C)O2`, the growth was -80.8% (active).

For `O=C(/C=C/c1ccccc1)N[C@@H](CO)Cc1cnc[nH]1`, the growth is 102% (inactive). In the case of `C/C(=C\c1ccn(-c2ccccc2N)n1)[C@@H]1C[C@@H]2O[C@]2(C)CCC[C@H](C)[C@H](O)[C@@H](C)C(=O)C(C)(C)[C@@H](O)CC(=O)O1` it was 0% (active); in that of `COc1cc(NC(C)CCCNC2CN3CCC2CC3)c2ncccc2c1` (stereo not given), -1.39% (active). The result for `ClCCN(CCCl)c1ccc(/C=N\N=C\c2ccc(N(CCCl)CCCl)cc2)cc1` reads 50% (inactive); that for `CCCCCCCC[n+]1ccc2ccccc2c1`, 8.79% (active).

For `CC(=O)[O][Hg][c]1c(C)c(C)cc(C)c1C`, the growth was -79.4% (active). With `CCCCOc1ccc(C(N)Cc2ccccc2)cc1` (stereo not given), the growth is 76.2% (inactive). `C[C@]12CC[C@H]3[C@@H](C[C@@H]4N=C(c5ccc(O)cc5)S[C@@]45C[C@H](O)CC[C@]35C)[C@@H]1CC[C@@H]2O`: the growth is 81% (inactive). The result for `COC(=O)[C@@H](C)C[C@H](Cc1ccccc1)NC(=O)c1cccc([C@@H](C[C@H](C(C)C)N(C)C(=O)[C@@H](NC(=O)[C@H]2CCCCN2C)C(C)C)OC(C)=O)n1` reads 10.1% (inactive); that for `CN=C(NN)NN`, 112% (inactive). In the case of `CCOP(=O)(OCC)Oc1ccc(Sc2ccc(OP(=O)(OCC)OCC)cc2)cc1` it was 107% (inactive).
